{"source": "PubChem BioAssay (NCATS)", "key": {"[1]": {"test": "S16 Schwann cell viability assay (CellTiter-Glo assay) (AID 624031); further: nearly all actives have a fitted effect of over 70% in size; further: potency means the concentration at half of the fitted maximal effect", "how_it_was_run": "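Parental S16 cells, 24 h compound, 37 °C. ATP-luminescence viability; DMSO = 0% activity, empty wells as reference; curves classified by fit quality and efficacy.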"}, "[2]": {"test": "S16 Schwann cell PMP22 intronic element firefly luciferase assay (AID 624032); further: nearly all actives have a fitted effect of over 30% in size; further: potency means the concentration at half of the fitted maximal effect", "how_it_was_run": "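Rat S16 Schwann cells stably carrying a PMP22 intronic element-driven Fluc reporter were seeded overnight, then exposed to compounds for 24 h at 37 °C. Luminescence was normalized to PTC124 (positive control) and DMSO (0% activity).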"}, "C2A": {"tested_on": "C2A", "test": "qHTS profiling for inhibitors of Plasmodium falciparum proliferation (AID 504749); further: nearly all actives have a fitted effect of over 60% in size; further: potency means the concentration at half of the fitted maximal effect", "details": "P. falciparum in erythrocytes, SYBR Green DNA, 72 h; series mostly up to 12.8 µM", "how_it_was_run": "(§1)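 Quantitative HTS: compounds pinned into medium, infected erythrocytes added (0.3% parasitemia, 2.5% hematocrit), 72 h culture at 37 C under 5% CO2. Saponin/Triton lysis with SYBR Green I, overnight RT, then fluorescence read.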"}, "CP250": {"tested_on": "CP250", "test": "qHTS profiling for inhibitors of Plasmodium falciparum proliferation (AID 504749)", "details": "P. falciparum in erythrocytes, SYBR Green DNA, 72 h; series mostly up to 12.8 µM", "how_it_was_run": "as §1"}, "CP256": {"tested_on": "CP256", "test": "qHTS profiling for inhibitors of Plasmodium falciparum proliferation (AID 504749)", "details": "P. falciparum in erythrocytes, SYBR Green DNA, 72 h; series mostly up to 12.8 µM", "how_it_was_run": "as §1"}, "CP297": {"tested_on": "CP297", "test": "qHTS profiling for inhibitors of Plasmodium falciparum proliferation (AID 504749)", "details": "P. falciparum in erythrocytes, SYBR Green DNA, 72 h; series mostly up to 12.8 µM", "how_it_was_run": "as §1"}, "CP329": {"tested_on": "CP329", "test": "qHTS profiling for inhibitors of Plasmodium falciparum proliferation (AID 504749)", "details": "P. falciparum in erythrocytes, SYBR Green DNA, 72 h; series mostly up to 12.8 µM", "how_it_was_run": "as §1"}, "Dd2": {"tested_on": "Dd2", "test": "qHTS profiling for inhibitors of Plasmodium falciparum proliferation (AID 504749)", "details": "P. falciparum in erythrocytes, SYBR Green DNA, 72 h; series mostly up to 12.8 µM", "how_it_was_run": "as §1"}, "ECU": {"tested_on": "ECU", "test": "qHTS profiling for inhibitors of Plasmodium falciparum proliferation (AID 504749)", "details": "P. falciparum in erythrocytes, SYBR Green DNA, 72 h; series mostly up to 12.8 µM", "how_it_was_run": "as §1"}, "FAB9": {"tested_on": "FAB9", "test": "qHTS profiling for inhibitors of Plasmodium falciparum proliferation (AID 504749)", "details": "P. falciparum in erythrocytes, SYBR Green DNA, 72 h; series mostly up to 12.8 µM", "how_it_was_run": "as §1"}, "HB3": {"tested_on": "HB3", "test": "qHTS profiling for inhibitors of Plasmodium falciparum proliferation (AID 504749)", "details": "P. falciparum in erythrocytes, SYBR Green DNA, 72 h; series mostly up to 12.8 µM", "how_it_was_run": "as §1"}, "JCK": {"tested_on": "JCK", "test": "qHTS profiling for inhibitors of Plasmodium falciparum proliferation (AID 504749)", "details": "P. falciparum in erythrocytes, SYBR Green DNA, 72 h; series mostly up to 12.8 µM", "how_it_was_run": "as §1"}, "PAD": {"tested_on": "PAD", "test": "qHTS profiling for inhibitors of Plasmodium falciparum proliferation (AID 504749)", "details": "P. falciparum in erythrocytes, SYBR Green DNA, 72 h; series mostly up to 12.8 µM", "how_it_was_run": "as §1"}, "PC15": {"tested_on": "PC15", "test": "qHTS profiling for inhibitors of Plasmodium falciparum proliferation (AID 504749)", "details": "P. falciparum in erythrocytes, SYBR Green DNA, 72 h; series mostly up to 12.8 µM", "how_it_was_run": "as §1"}, "W2": {"tested_on": "W2", "test": "qHTS profiling for inhibitors of Plasmodium falciparum proliferation (AID 504749)", "details": "P. falciparum in erythrocytes, SYBR Green DNA, 72 h; series mostly up to 12.8 µM", "how_it_was_run": "as §1"}, "[3]": {"molecular_target": "Phospholipid hydroperoxide glutathione peroxidase GPX4 (Homo sapiens) (UniProt P36969)", "sequence (P36969 whole entry, looked up)": "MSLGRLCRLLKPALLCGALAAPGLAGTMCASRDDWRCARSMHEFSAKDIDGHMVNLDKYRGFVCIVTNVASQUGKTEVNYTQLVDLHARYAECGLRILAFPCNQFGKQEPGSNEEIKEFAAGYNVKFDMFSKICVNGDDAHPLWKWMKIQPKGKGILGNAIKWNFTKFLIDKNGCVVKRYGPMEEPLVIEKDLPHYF", "test": "Primary qHTS Assay for Inhibitors of Recombinant Selenoprotein Glutathione Peroxidase 4 (GPX4) (AID 1845192)", "details": "outcome: at 50 µM (top of the series) unless noted", "how_it_was_run": "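qHTS, GR-coupled: GPX4 200 nM + cpd 30 min RT → GSH 1 mM, NADPH 0.5 mM, GR 100 nM → CHP 0.5 mM start; fluor 340/450 at t0 and t15 min; no-enzyme wells as control.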"}, "[4]": {"test": "HepG2 viability counterscreen (readout 2: ATP content) against the NCATS DSHEA and TCM libraries (AID 1794840)", "how_it_was_run": "(§2)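 After HepG2 cells attach for ~4 h, substances are added and incubated ~24 h at 37C, 5% CO2. GF-AFC fluorescence then CellTiter-Glo luminescence give protease and ATP readouts.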"}, "[5]": {"test": "HepG2 viability counterscreen (readout 1: protease activity) against the NCATS DSHEA and TCM libraries (AID 1794841)", "how_it_was_run": "as §2"}, "[6]": {"molecular_target": "Cytochrome P450 2D6 (Homo sapiens) (UniProt P10635)", "sequence (P10635 whole entry, looked up)": "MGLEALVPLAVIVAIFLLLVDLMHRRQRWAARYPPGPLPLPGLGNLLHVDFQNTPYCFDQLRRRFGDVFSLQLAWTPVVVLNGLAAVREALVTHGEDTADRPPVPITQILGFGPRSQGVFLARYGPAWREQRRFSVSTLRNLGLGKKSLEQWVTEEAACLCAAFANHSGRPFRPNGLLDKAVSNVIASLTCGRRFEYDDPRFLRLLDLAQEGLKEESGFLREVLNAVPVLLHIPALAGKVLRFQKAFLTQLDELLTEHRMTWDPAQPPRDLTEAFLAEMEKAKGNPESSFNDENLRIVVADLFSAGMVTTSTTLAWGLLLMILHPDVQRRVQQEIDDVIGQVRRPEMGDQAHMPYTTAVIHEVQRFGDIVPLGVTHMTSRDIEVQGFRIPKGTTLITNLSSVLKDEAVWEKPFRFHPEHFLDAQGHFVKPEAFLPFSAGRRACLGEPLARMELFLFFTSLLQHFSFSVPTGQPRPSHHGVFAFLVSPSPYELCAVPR", "test": "qHTS for inhibitors of CYP2D6 against the NCATS DSHEA and TCM libraries (AID 1919972)", "how_it_was_run": "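CYP2D6 enzyme with pro-luciferin substrate in manufacturer buffer (typically 100 mM KPO4), preincubated 15 min RT with substances (most at 19.5 nM upward); NADPH regeneration system (1x) started 30–45 min RT reaction; P450-Glo luminescence read after 30 min; quinidine as intraplate control.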"}, "[7]": {"test": "KB-3-1 P-gp reporter qHTS against the NCATS DSHEA and TCM libraries (AID 1919975)", "how_it_was_run": "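Cell viability qHTS: 500 KB-3-1 cells/well, substances in titration, ~72 h, 37C; luminescent CellTiter-Glo read.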"}}, "note": "Records with an inconclusive call do not appear. A call without a number means that no potency is given here. The source made the active and inactive calls. The call rests on the fitted dose curve; in most records, active means well fitted curve in the direction sought with a large enough effect; inconclusive means small, poorly fitted or top-dose-only effect, or another doubt; inactive means no such curve, though single readings can be large; an effect the other way counts as inactive or inconclusive. Wherever outcome is given: nearly all actives have a fitted effect of over 65% in size.", "data": [{"smiles": "Cc1cc(/C=C\\c2ccc3cc(N(C)C)ccc3[n+]2C)c(C)n1-c1ccccc1", "values": [{"measurement": "Potency", "setting": "[1]", "result": "15500 nM (active)"}, {"measurement": "Potency", "setting": "[2]", "result": "30.9 nM (active)"}, {"measurement": "Potency", "setting": "C2A", "result": "2510 nM (active)"}, {"measurement": "Potency", "setting": "CP250", "result": "2820 nM (active)"}, {"measurement": "Potency", "setting": "CP256", "result": "1580 nM (active)"}, {"measurement": "Potency", "setting": "CP297", "result": "2280 nM (active)"}, {"measurement": "Potency", "setting": "CP329", "result": "2030 nM (active)"}, {"measurement": "Potency", "setting": "Dd2", "result": "398 nM (active)"}, {"measurement": "Potency", "setting": "ECU", "result": "2510 nM (active)"}, {"measurement": "Potency", "setting": "FAB9", "result": "2000 nM (active)"}, {"measurement": "Potency", "setting": "HB3", "result": "2820 nM (active)"}, {"measurement": "Potency", "setting": "JCK", "result": "3160 nM (active)"}, {"measurement": "Potency", "setting": "PAD", "result": "3160 nM (active)"}, {"measurement": "Potency", "setting": "PC15", "result": "3550 nM (active)"}, {"measurement": "Potency", "setting": "W2", "result": "128 nM (active)"}]}, {"smiles": "CN(C)CC/C=C1\\c2ccccc2CSc2ccccc21", "values": [{"measurement": "Potency", "setting": "[1]", "result": "inactive"}, {"measurement": "Potency", "setting": "[2]", "result": "inactive"}, {"measurement": "outcome", "setting": "[3]", "result": "inactive"}, {"measurement": "Potency", "setting": "C2A", "result": "inactive"}, {"measurement": "Potency", "setting": "CP250", "result": "inactive"}, {"measurement": "Potency", "setting": "CP256", "result": "inactive"}, {"measurement": "Potency", "setting": "CP297", "result": "inactive"}, {"measurement": "Potency", "setting": "CP329", "result": "inactive"}, {"measurement": "Potency", "setting": "Dd2", "result": "1780 nM (active)"}, {"measurement": "Potency", "setting": "ECU", "result": "inactive"}, {"measurement": "Potency", "setting": "FAB9", "result": "inactive"}, {"measurement": "Potency", "setting": "HB3", "result": "inactive"}, {"measurement": "Potency", "setting": "JCK", "result": "inactive"}, {"measurement": "Potency", "setting": "PAD", "result": "inactive"}, {"measurement": "Potency", "setting": "PC15", "result": "inactive"}, {"measurement": "Potency", "setting": "W2", "result": "1280 nM (active)"}]}, {"smiles": "NC(Cc1c[nH]c2ccccc12)C(=O)O", "note": "(stereo not given)", "values": [{"measurement": "outcome", "setting": "[4]", "result": "inactive"}, {"measurement": "outcome", "setting": "[5]", "result": "inactive"}, {"measurement": "Potency", "setting": "[6]", "result": "inactive"}, {"measurement": "outcome", "setting": "[7]", "result": "inactive"}]}, {"smiles": "COc1ccc2ccc(=O)oc2c1", "values": [{"measurement": "outcome", "setting": "[4]", "result": "inactive"}, {"measurement": "outcome", "setting": "[5]", "result": "inactive"}, {"measurement": "Potency", "setting": "[6]", "result": "inactive"}, {"measurement": "outcome", "setting": "[7]", "result": "inactive"}]}, {"smiles": "O=c1ccc2ccc(O)cc2o1", "values": [{"measurement": "outcome", "setting": "[4]", "result": "inactive"}, {"measurement": "outcome", "setting": "[5]", "result": "inactive"}, {"measurement": "Potency", "setting": "[6]", "result": "inactive"}, {"measurement": "outcome", "setting": "[7]", "result": "inactive"}]}, {"smiles": "CC12CC[C@@H]3c4ccc(OS(=O)(=O)O)cc4CC[C@H]3C1CCC2=O", "note": "(stereo not given in full)", "values": [{"measurement": "outcome", "setting": "[3]", "result": "inactive"}]}, {"smiles": "CC(C)N1CCN(c2ccc(OC[C@@H]3CO[C@@](Cn4cncn4)(c4ccc(Cl)cc4Cl)O3)cc2)CC1", "values": [{"measurement": "Potency", "setting": "[1]", "result": "inactive"}, {"measurement": "Potency", "setting": "[2]", "result": "inactive"}, {"measurement": "outcome", "setting": "[3]", "result": "inactive"}, {"measurement": "Potency", "setting": "C2A", "result": "inactive"}, {"measurement": "Potency", "setting": "CP250", "result": "inactive"}, {"measurement": "Potency", "setting": "CP256", "result": "inactive"}, {"measurement": "Potency", "setting": "CP297", "result": "inactive"}, {"measurement": "Potency", "setting": "CP329", "result": "inactive"}, {"measurement": "Potency", "setting": "Dd2", "result": "inactive"}, {"measurement": "Potency", "setting": "ECU", "result": "inactive"}, {"measurement": "Potency", "setting": "FAB9", "result": "inactive"}, {"measurement": "Potency", "setting": "HB3", "result": "inactive"}, {"measurement": "Potency", "setting": "JCK", "result": "inactive"}, {"measurement": "Potency", "setting": "PAD", "result": "inactive"}, {"measurement": "Potency", "setting": "PC15", "result": "inactive"}, {"measurement": "Potency", "setting": "W2", "result": "inactive"}]}]}
